Screens from PubChem.
In the library only some 7.4% were active in any assay of this set; here they are far more common.
ELG1 genotoxic = qHTS screen for small molecules that induce genotoxicity in human embryonic kidney (HEK293T) cells expressing luciferase-tagged ELG1 | HEK293T ELG1-luciferase reporter, luminescence, 16 h | Potency, µM (doses to about 46 µM), without a hit: at the highest dose activity change, positive = activation, actives largely listed as activators | 1.3% of 330,000 active; note: % of control where 0% means no effect; nearly all actives have a fitted effect of over 60% in size
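16 hr compound incubation (37 °C, 5% CO2) of HEK293T cells carrying luciferase-tagged ELG1; luciferase then measured by ONE-Glo luminescence after 30 min at RT.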
Rab9 prom act = qHTS Assay for Rab9 Promoter Activators | Huh7 Rab9 promoter-luciferase reporter, luminescence, 24 h | Potency, µM (doses to about 9.22 µM), without a hit: at the highest dose activation, negative = inhibition, actives largely listed as activators | 2.8% of 320,000 active; note: % of control where 0% means no effect; nearly all actives have a fitted effect of over 60% in size
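Measured in stably transfected Huh7 cells bearing a Rab9 promoter–luciferase construct: 24 h compound treatment at 37 °C, followed by luminescence detection.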
NPC1 promoter act = qHTS Assay for NPC1 Promoter Activators | 2.4% of 320,000 active | AID 485313, 2010 | Huh7 NPC1 promoter luciferase reporter, 24 h | Potency, µM (titrated, usually from 9.22 µM), without a hit: at the top dose activation, usual class: activators; note: % of control where 0% means no effect; nearly all actives have a fitted effect of over 60% in size
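Compounds in DMSO were transferred onto Huh7 NPC1-luciferase reporter cells pre-incubated 2 h; after 24 h at 37 °C, Amplite reagent was dispensed and luminescence recorded 10 min later.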
FLuc counter = qHTS profiling assay for firefly luciferase inhibitor/activator using purifed enzyme and Km concentrations of substrates (counterscreen for miR-21 project). Potency, µM (series often up to 57.5 µM), for inactives: at the highest dose activity change, negative = inhibition, actives largely listed as inhibitors. Luciferin 4-monooxygenase (Photinus pyralis), P08659. AID 588342, 2011. purified FLuc, Km substrates, luminescence inhibition. 6.9% of 360,000 active;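 note: plate controls were vehicle for no effect and reference inhibitor for full effect; nearly all actives have a fitted effect of over 55% in size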
Target sequence (P08659 whole entry, looked up): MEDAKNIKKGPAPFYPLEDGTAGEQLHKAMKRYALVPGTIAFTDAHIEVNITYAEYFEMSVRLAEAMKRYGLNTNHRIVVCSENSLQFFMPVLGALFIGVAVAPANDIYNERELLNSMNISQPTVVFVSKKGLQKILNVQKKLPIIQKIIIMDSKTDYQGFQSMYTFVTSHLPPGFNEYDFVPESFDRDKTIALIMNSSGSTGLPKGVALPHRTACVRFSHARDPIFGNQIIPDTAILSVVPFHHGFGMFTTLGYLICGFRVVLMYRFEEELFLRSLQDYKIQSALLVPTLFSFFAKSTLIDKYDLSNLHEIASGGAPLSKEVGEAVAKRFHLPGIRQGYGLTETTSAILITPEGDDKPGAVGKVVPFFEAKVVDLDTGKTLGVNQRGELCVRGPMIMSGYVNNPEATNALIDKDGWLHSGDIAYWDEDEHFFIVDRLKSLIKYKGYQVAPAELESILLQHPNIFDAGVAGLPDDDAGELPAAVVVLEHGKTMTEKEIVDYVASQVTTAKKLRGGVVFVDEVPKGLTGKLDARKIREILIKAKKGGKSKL
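Purified P. pyralis luciferase (10nM final) with 10uM D-luciferin and 10uM ATP (Km levels) in 50mM Tris acetate pH 7.5, 10mM Mg acetate, 0.01% Tween-20, 0.05% BSA; qHTS 6-point titration, ~60 µM downward; luminescence read.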
SMN2 splice up = qHTS Assay for Enhancers of SMN2 Splice Variant Expression; HEK293 SMN2-luciferase splicing reporter, luminescence, 30-36 h; Potency, µM (titrated, usually from 46.1 µM), for the others: at the top dose activity change, positive = activation, hits mostly activators; 2.8% of 210,000 active; note: % of control where 0% means no effect; nearly all actives have a fitted effect of over 55% in size
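HEK293 cells carry an SMN2 minigene-luciferase reporter in which exon 7 inclusion puts luciferase in frame. Cells were seeded at 2000 cells/well, attached for 10-12 hours, then exposed to compounds for 30-36 hours at 37C before ONE-Glo luminescence.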
* = called active by the depositor; ? = inconclusive; . = no result shown; [ ] = dose if it differs, or a comment. Calls come from the whole dose curve; as a rule, active = well fitted curve in the direction sought with a large enough effect; inconclusive = small, poorly fitted or top-dose-only effect, or another doubt; inactive = no such curve, though single readings can be large; an effect the other way counts as inactive or inconclusive. Potency is the fitted concentration of half-maximal effect.

SMILES | ELG1 genotoxic | Rab9 prom act | NPC1 promoter act | FLuc counter | SMN2 splice up
COc1ccc(Cl)cc1N1C(=O)CC(Sc2ccccc2N)C1=O (stereo not drawn) | -5% | -2% | -2% | 0% | .
CC(=O)Nc1ccc(N/C=C/C(=O)c2ccccc2)cc1 | ? | 2.8µM* | 1.6µM* | 4.8µM* | .
C=CCn1c(SCC(=O)Nc2cccc(S(N)(=O)=O)c2)nc2sc(C)c(C)c2c1=O | -9% | . | . | . | .
CCCOc1ccc(C(=O)Nc2ccc(S(=O)(=O)Nc3cc(C)nc(C)n3)cc2)cc1 | -4% | -1% | 1% | 15µM* | .
CCc1nc2oc3ccc(C)cc3c(=O)c2cc1C(=O)OC | ? | 3.5µM* | 3.5µM* | 3µM* | .
Cc1ccc(Cl)cc1Nc1nc2ccccc2c2nncn12 | . | . | . | -2% | 6%
Cc1ccsc1/C=N/Nc1nc2ccccc2[nH]1 | ? | 2.5µM* | 2.5µM* | 3.4µM* | 11µM*
COc1ccccc1N1CCN(C(=O)CSc2ncccc2-c2nc3ccccc3[nH]2)CC1 | 4% | 1% | 0% | 24µM* | -35%
C/C(=N\N1CCN(c2ccccc2)CC1)c1ccc(O)cc1 | 11% | 9% | 13% | -2% | .
CCc1c(C(=O)OCc2ccccc2)[nH]c(C)c1C | ? | ? | 28% | 24µM* | .
O=C1N=C(N2CCOCC2)S/C1=C/c1cc2c(cc1[N+](=O)[O-])OCO2 | ? | ? | -1% | 2% | .
O=C(Nc1sc2c(c1C(=O)O)CCCC2)c1ccc(F)cc1 | 4% | ? | 28% | 15µM* | .
Clc1c(Cl)c(Cl)c2n[nH]nc2c1Cl | -7% | -6% | -1% | -10% | .
COc1cc(-c2cc(C(=O)O)c3cc4c(cc3n2)OCCO4)cc(OC)c1OC | 1% | 0% | 1% | -1% | 12%
O=C(NC1CC1)c1cccc(NC(=O)c2cn3ccccc3n2)c1 | 12% | 3.2µM* | ? | . | .
O=C(CSC(=S)N1CCSCC1)c1ccc(Cl)cc1 | ? | 1.6µM* | 3.2µM* | 3µM* | 16µM*
CC1Cc2cc(S(=O)(=O)NCCc3ccccc3)ccc2N1C(=O)C1CCC1 (stereo not drawn) | . | . | . | -16% | .
O=C(CCCCCn1c(=O)[nH]c2ccsc2c1=O)NCc1ccccc1 | . | . | . | -2% | -6%
NS(=O)(=O)c1ccc(NC(=O)/C=C/c2cn(-c3ccccc3)nc2-c2cccc(Cl)c2)cc1 | 16% | -9% | -5% | -4% | -13%
CCc1ccc(CNC(=O)Cn2nc(C)c3nn(-c4ccc(Cl)cc4)c(C)c3c2=O)cc1 | . | . | . | 1% | .
O=C(C#Cc1ccccc1)Nc1ccc(F)cc1 | 10% | 12% | 16% | 12µM* | .
COC(=O)c1cc2oc3ccccc3c2n1CC(=O)Nc1cccc(SC)c1 | . | . | . | -7% | -8%
CCc1nnc(NS(=O)(=O)c2ccc(NC(=O)c3cccc(OC)c3)cc2)s1 | 0%[9.26 µM] | -2% | 2% | ? | .
CCOC(=O)CNC(=O)N1CCCC(CCC(=O)NCc2ccc(F)c(F)c2)C1 (stereo not drawn) | -1% | 0% | -18% | 2% | .
O=C(c1ccc(COc2ccc(Cl)cc2Cl)o1)N1CCCC1 | 17% | 9% | 1% | ? | .
SMILES | ELG1 genotoxic | Rab9 prom act | NPC1 promoter act | FLuc counter | SMN2 splice up
CC1CCCC(NC(=O)c2ccc3c(SCC(=O)O)c4c(nc3c2)CCC4)C1C (stereo not drawn) | 1% | -5% | 0% | 17µM* | .
CC(C)c1ccc(Nc2nnns2)cc1 | 0% | 7% | 0% | ? | .
Cc1ccc(C)c(C(=O)COC(=O)c2ccccc2N2C(=O)C3C4CCC(C4)C3C2=O)c1 (stereo not drawn) | -6% | 6% | 14% | 7.6µM* | -7%
CC(=O)c1sc(-c2ccc(Cl)cc2)nc1C | ? | ? | 26% | ? | 27%
COc1ccc(Nc2nnc(SCC(=O)NC3CC3)s2)cc1 | 5% | -3% | -4% | 19µM* | .
O=C(Nc1nnc(C2CC2)s1)c1cc2ccccc2o1 | ? | 3.5µM* | 2.8µM* | 13µM* | .
COc1cc(OC)c(OC)cc1CNC(=O)CCN1C(=O)c2cccc([N+](=O)[O-])c2C1=O | 2% | 3% | -2% | -1% | .
CC(C)(C)c1ccccc1NC(=S)NC1CCCCC1 | -9% | 1% | -7% | -2% | -7%
COc1ccc(-c2nn(-c3ccccc3)cc2C(=O)O)cc1OC | 7% | 8% | 4% | 15µM* | 3%
O=C(Nc1nc2cc3c(cc2s1)OCO3)c1ccc(N2C(=O)CCC2=O)cc1 | -2% | 9% | 2% | -10% | .
CCOC(=O)c1sc(NC(=O)CSc2ncccn2)nc1C | -2% | 3% | -2% | -11% | .
Cc1ccc(C(=O)O)cc1NC(=S)NC(=O)c1ccc(-c2ccc(Cl)cc2)o1 | 2% | -2% | -1% | ? | .
Cc1cc(NC(=O)C(=O)c2c(C)[nH]c3ccccc23)no1 | ? | -11% | -3% | 5% | -22%
Cc1ccc(NC(=O)C2CC2c2ccccc2)c([N+](=O)[O-])c1 (stereo not drawn) | ? | 22% | ? | 19µM* | .
COc1ccc(C(=O)Nc2ccc3c(c2)OCCO3)cc1S(=O)(=O)N1CCOCC1 | -2% | -3% | -3% | . | .
CCN(CC)C(=O)CSc1nnc(-c2ccccn2)n1Cc1ccccc1 | -2% | 0% | -2% | -2% | .
CCc1ccc(C(=O)Nc2nc3ccccc3[nH]2)cc1 | ? | ? | 0.1µM* | 0.11µM* | .
CCCc1ccc2oc(C(=O)N(C)Cc3ccn[nH]3)c(C)c2c1 | 18µM* | ? | ? | 15µM* | .
CCn1c(C)cc(/C=C2/NC(=O)N(c3ccccc3)C2=O)c1C | ? | 1.4µM* | 3.2µM* | 7.6µM* | 11µM*
Cc1cc(C)nc(NC(=O)Nc2ccc3c(c2)OCO3)c1 | ? | 0.56µM* | 0.71µM* | ? | 2.5µM*
CCCCCN(C(=O)CCC(=O)OC(C)C(=O)Nc1cccc(C#N)c1)c1c(N)n(CCCC)c(=O)[nH]c1=O (stereo not drawn) | -1% | -4% | -1% | -1% | .
O=C(CNC(=O)C1COc2ccccc2O1)N/N=C\c1ccc(Cl)cc1 (stereo not drawn) | -1% | 3% | 0% | -14% | .
CC(=O)Nc1ccc(C(=O)Nc2ccc3c(c2)OCCO3)cc1 | ? | 5% | -2% | 15µM* | .
COc1ccc(C2=CSC3=NNC4(CCCCC4)NN23)cc1 | 9% | ? | -11% | ? | 5%
N#CC1=C(N)Oc2n[nH]c(-c3ccccc3)c2C1c1cccnc1 (stereo not drawn) | 0% | 13% | 3% | 5% | 3.5µM*
Cc1cc(F)c(F)c(C(=O)N2CCC(C)CC2)c1Cl | -4% | -1% | -7% | 0% | .
CCOC(=O)[C@H]1[C@H]2COc3cc(OC)ccc3[C@@H]2N2C(=O)CN(C)C(=O)[C@@]12C | 4% | . | . | . | .
COc1cccc(-c2ccc3c(N)c(C(=O)NC4CC4)sc3n2)c1 | ? | ? | 2µM* | 3µM* | .
Cc1cc(/C=C2\C(=N)N3N=C(C(C)C)SC3=NC2=O)c(C)n1Cc1ccccc1 | 2% | -5% | 1% | 0% | .
